In the supplement of paper PMC8726507:
A number with no mark means an inactive call.

System: Plasmodium falciparum NF54-HGL (transmission to Anopheles stephensi)
Experiment: percentage of barcode signal found in uninfected mosquitoes (transmission-blocking activity); higher = stronger blocking of transmission to mosquito, active = 80 or more
Details: gametocyte preincubation time 24 h, readout time post-feed 8 days
Protocol: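 The mixture was fed to Anopheles stephensi in 96-well plates as blood meals tagged with DNA-barcoded Asaia bacteria. Eight days later, mosquitoes were classed infected or uninfected by luminescence (mean + 5 SD of unfed controls). Barcodes were quantified by Luminex MagPlex-TAG in the pooled uninfected and infected Asaia cultures, background-corrected, and the score is % of barcode signal in uninfected mosquitoes = 100*Iu/(Iu+Ii).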

Structure (SMILES): COc1ccc(-c2nc(-c3cccc(NC(=O)Cc4ccc(F)cc4)c3)no2)cc1OC
- percentage of barcode signal found in uninfected mosquitoes (10 µM): 5.39%

Structure (SMILES): Cc1cc(C)nc(-n2nc(C)cc2Nc2ccccc2)n1
- percentage of barcode signal found in uninfected mosquitoes (20 µM): 80.5% (active)

Structure (SMILES): CCCc1ccc(S(=O)(=O)Nc2ccc(CN3CCN(CC4CC4)CC3)cc2)cc1
- percentage of barcode signal found in uninfected mosquitoes (20 µM): 9.2%

Structure (SMILES): CCOc1ccc(OCC(=O)Nc2cc(C)cc(C)c2)cc1
- percentage of barcode signal found in uninfected mosquitoes (20 µM): 17.5%

Structure (SMILES): Cc1[nH]c2ccccc2c1C(c1cccs1)N1CCN(C)CC1 (stereo not drawn)
- percentage of barcode signal found in uninfected mosquitoes (10 µM): 43.7%

Structure (SMILES): O=C(NCCc1ccn(-c2ccccc2)n1)C1CCCCC1
- percentage of barcode signal found in uninfected mosquitoes (20 µM): 3.62%

Structure (SMILES): O=C(Nc1c(O)cccc1-c1nc2c(C(=O)O)cccc2o1)c1cc(-c2ccccc2)on1
- percentage of barcode signal found in uninfected mosquitoes (20 µM): 20.8%

Structure (SMILES): CCC(NC(=O)c1ccccc1NC(=O)c1ccc(C)cc1)C(=O)OC (stereo not drawn)
- percentage of barcode signal found in uninfected mosquitoes (20 µM): 95.2% (active)

Structure (SMILES): O=C(Nc1cnc2ccccc2c1)c1cccc(-n2cnnn2)c1
- percentage of barcode signal found in uninfected mosquitoes (20 µM): 21.3%

Structure (SMILES): CNC(=O)C1Cc2c([nH]c3cc(Cl)ccc23)C2(CCN(CCc3ccccc3)CC2)N1 (stereo not drawn)
- percentage of barcode signal found in uninfected mosquitoes (20 µM): 87.5% (active)

Structure (SMILES): C[C@H](C(N)=O)N1CCCC[C@@H]1c1ccc(OCc2cccc(F)c2)cc1
- percentage of barcode signal found in uninfected mosquitoes (20 µM): 17.3%

Structure (SMILES): CC(=O)N(CCN(C(=O)c1ccc(F)cc1)c1ccccc1)c1ccccc1
- percentage of barcode signal found in uninfected mosquitoes (20 µM): 1.19%

Structure (SMILES): O=C(COc1cccc(F)c1)Nc1nc(-c2ccccn2)cs1
- percentage of barcode signal found in uninfected mosquitoes (10 µM): 38.7%

Structure (SMILES): O=C(c1ccco1)N(CCCn1ccnc1)c1nc2c(Cl)cccc2s1
- percentage of barcode signal found in uninfected mosquitoes (10 µM): 17.2%

Structure (SMILES): COc1ccc(-c2cnc3cnc(-c4cccc(OC(C)C)c4)cn23)cc1
- percentage of barcode signal found in uninfected mosquitoes (20 µM): -0.618%

Structure (SMILES): CC(=O)N1CCc2cc3nc(C)cc(C)c3cc21
- percentage of barcode signal found in uninfected mosquitoes (20 µM): 5.33%

Structure (SMILES): Cc1ccc(NC(=O)CC2COc3ccccc3O2)cc1Cl (stereo not drawn)
- percentage of barcode signal found in uninfected mosquitoes (10 µM): 38.8%

Structure (SMILES): CCOc1ccc2cc(-c3nn(C(C)(C)C)c(N)c3C(N)=O)cnc2c1
- percentage of barcode signal found in uninfected mosquitoes (10 µM): 71.5%

Structure (SMILES): Cc1cc(Nc2ccc(C(F)(F)F)cc2)n2ccnc2n1
- percentage of barcode signal found in uninfected mosquitoes (20 µM): -1.06%

Structure (SMILES): CC(C)(C)c1ccc(N[C@@H]2CCCC[C@H]2NC(=O)c2ccco2)cc1
- percentage of barcode signal found in uninfected mosquitoes (20 µM): 31.3%

Structure (SMILES): Cc1ccc(NC(=O)c2cc(S(=O)(=O)NC(C)(C)C)ccc2C)nc1
- percentage of barcode signal found in uninfected mosquitoes (20 µM): 20.2%

Structure (SMILES): O=C(Nc1ccccc1-c1nc2c(C(=O)O)cccc2o1)c1ccccc1
- percentage of barcode signal found in uninfected mosquitoes (20 µM): 27.2%

Structure (SMILES): FC(F)(F)c1nnc2ccc(Cl)nn12
- percentage of barcode signal found in uninfected mosquitoes (10 µM): 20.5%
